# Assays:
# HCI01 = cells of a triple-negative basal-like breast cancer xenograft; test: cell viability of combination (% of vehicle); higher = less cytotoxic; conditions: 1 µM; 72 h; partner dose: 10 nM
# Protocol: (§1)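 PDX cells were treated for 72 h with each drug at 1 µM plus afatinib (10 nM; 1 µM for WHIM30). Luciferase viability is expressed as percent of vehicle.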
# WHIM2 = cells of a triple-negative basal-like breast cancer xenograft; test: as above; conditions: 1 µM; 72 h; partner dose: 10 nM
# Protocol: as §1
SMILES,cell viability of combination (HCI01),cell viability of combination (WHIM2)
CCN(CC)CCCC(C)Nc1ccnc2cc(Cl)ccc12.O=P(O)(O)O.O=P(O)(O)O (centres undefined) [Chloroquine diphosphate] + CN(C)C/C=C/C(=O)Nc1cc2c(Nc3ccc(F)c(Cl)c3)ncnc2cc1O[C@H]1CCOC1 [Afatinib],44.6,34.5
CC(C)N=c1cc2n(-c3ccc(Cl)cc3)c3ccccc3nc-2cc1Nc1ccc(Cl)cc1 [Clofazimine] + CN(C)C/C=C/C(=O)Nc1cc2c(Nc3ccc(F)c(Cl)c3)ncnc2cc1O[C@H]1CCOC1 [Afatinib],45.8,38.9
CNCCC(Oc1cccc2ccccc12)c1cccs1.Cl (centres undefined) [Duloxetine HCl] + CN(C)C/C=C/C(=O)Nc1cc2c(Nc3ccc(F)c(Cl)c3)ncnc2cc1O[C@H]1CCOC1 [Afatinib],45.3,41.1
Cl.Cl.O=C1c2c(O)ccc(O)c2C(=O)c2c(NCCNCCO)ccc(NCCNCCO)c21 [Mitoxantrone HCl] + CN(C)C/C=C/C(=O)Nc1cc2c(Nc3ccc(F)c(Cl)c3)ncnc2cc1O[C@H]1CCOC1 [Afatinib],61.6,13.5
COc1ncc(-c2ccc3nccc(-c4ccnnc4)c3c2)cc1NS(=O)(=O)c1ccc(F)cc1F + CN(C)C/C=C/C(=O)Nc1cc2c(Nc3ccc(F)c(Cl)c3)ncnc2cc1O[C@H]1CCOC1 [Afatinib],28.7,15.7
O=C(O)c1cc(O)c(O)c(O)c1 [Gallic acid] + CN(C)C/C=C/C(=O)Nc1cc2c(Nc3ccc(F)c(Cl)c3)ncnc2cc1O[C@H]1CCOC1 [Afatinib],51.4,46.3
CN(C)CCOc1ccc(C(=C(CCCl)c2ccccc2)c2ccccc2)cc1.O=C(O)CC(O)(CC(=O)O)C(=O)O [Toremifene Citrate] + CN(C)C/C=C/C(=O)Nc1cc2c(Nc3ccc(F)c(Cl)c3)ncnc2cc1O[C@H]1CCOC1 [Afatinib],70.8,55.7
COC1=C(OC)C(=O)C(CCCCCCCCCCO)=C(C)C1=O [Idebenone] + CN(C)C/C=C/C(=O)Nc1cc2c(Nc3ccc(F)c(Cl)c3)ncnc2cc1O[C@H]1CCOC1 [Afatinib],58.8,50.1
CCN1CCN(Cc2ccc(Nc3ncc(F)c(-c4cc(F)c5nc(C)n(C(C)C)c5c4)n3)nc2)CC1.CS(=O)(=O)O + CN(C)C/C=C/C(=O)Nc1cc2c(Nc3ccc(F)c(Cl)c3)ncnc2cc1O[C@H]1CCOC1 [Afatinib],40.5,82.2
COc1ccc(C[C@H](N)C(=O)N[C@@H]2[C@H](O)[C@H](n3cnc4c(N(C)C)ncnc43)O[C@@H]2CO)cc1.Cl.Cl [Puromycin dihydrochloride] + CN(C)C/C=C/C(=O)Nc1cc2c(Nc3ccc(F)c(Cl)c3)ncnc2cc1O[C@H]1CCOC1 [Afatinib],69.5,82.6
CC(CCC(=O)O)C1CCC2C3CCC4CC(O)CCC4(C)C3CCC12C (centres undefined) [Lithocholic Acid] + CN(C)C/C=C/C(=O)Nc1cc2c(Nc3ccc(F)c(Cl)c3)ncnc2cc1O[C@H]1CCOC1 [Afatinib],45.1,40.5
COc1cc(Nc2c(C#N)cnc3cc(OCCCN4CCN(C)CC4)c(OC)cc23)c(Cl)cc1Cl [Bosutinib (SKI-606)] + CN(C)C/C=C/C(=O)Nc1cc2c(Nc3ccc(F)c(Cl)c3)ncnc2cc1O[C@H]1CCOC1 [Afatinib],40.3,38
CC(C)c1nc(N(C)S(C)(=O)=O)nc(-c2ccc(F)cc2)c1C=CC(O)CC(O)CC(=O)[O-].CC(C)c1nc(N(C)S(C)(=O)=O)nc(-c2ccc(F)cc2)c1C=CC(O)CC(O)CC(=O)[O-].[Ca+2] (centres undefined) [Rosuvastatin Calcium] + CN(C)C/C=C/C(=O)Nc1cc2c(Nc3ccc(F)c(Cl)c3)ncnc2cc1O[C@H]1CCOC1 [Afatinib],51.4,44.2
N.N.O=C([O-])C1(C(=O)[O-])CCC1.[Pt+2] [Carboplatin] + CN(C)C/C=C/C(=O)Nc1cc2c(Nc3ccc(F)c(Cl)c3)ncnc2cc1O[C@H]1CCOC1 [Afatinib],60.1,53.1
O=C(O)CO.[NH2-].[NH2-].[Pt+2] [Nedaplatin] + CN(C)C/C=C/C(=O)Nc1cc2c(Nc3ccc(F)c(Cl)c3)ncnc2cc1O[C@H]1CCOC1 [Afatinib],49.9,48.5
Clc1ccc(COC(Cn2ccnc2)c2ccc(Cl)cc2Cl)cc1.O=[N+]([O-])O (centres undefined) [Econazole nitrate] + CN(C)C/C=C/C(=O)Nc1cc2c(Nc3ccc(F)c(Cl)c3)ncnc2cc1O[C@H]1CCOC1 [Afatinib],55.8,55.8
C=C1C(=CC=C2CCCC3(C)C2CCC3C(C)CCCC(C)(C)O)CC(O)CC1O (centres undefined) [Calcitriol] + CN(C)C/C=C/C(=O)Nc1cc2c(Nc3ccc(F)c(Cl)c3)ncnc2cc1O[C@H]1CCOC1 [Afatinib],42.1,31.2

# From the supplement of paper PMC6992640
